Assay results: PubChem BioAssay (Tox21)
Results filed as inconclusive are left out. Values without a mark were called inactive. Calls of active or inactive are those of the source. Calls come from the whole dose curve; as a rule, active = well fitted cell-killing curve with a large enough effect in the repeat runs; inconclusive = weak or mixed curves, or effect the other way; inactive = flat fitted curve, though single readings scatter.

Test: qHTS RealTime-Glo MT Cell Viability Assay in HEK293 cells - 32 hour (AID 1224868); note: nearly all actives have a fitted effect of over 50% in size; for activity change, negative = cytotoxic: top concentration of the series differs between compounds
Details: RealTime-Glo luminescence; series mostly up to 76.8 µM; activity change, negative = cytotoxic: at the top concentration
Source text: National Center for Advancing Translational Sciences [NCATS]
NIH Chemical Genomics Center [NCGC]
U.S. Environmental Protection Agency [EPA]
National Institutes of Environmental Health Sciences [NIEHS]
National Toxicology Program [NTP]
U.S. Food and Drug Administration [FDA]
Measure of cell viability is critical in the cell-base assay. Analysis of cell viability is necessary for the characterization of cell responses to cytotoxic drugs and environmental stress. A RealTime-Glo MT Cell Viability Assay to monitor cell viability in real time of continues cell culture during 40 hours of compound treatment was used to screen Tox21 10K library compounds in Hek293 cells. The RealTime-Glo MT Cell Viability Assay is a nonlytic, homogeneous, bioluminescent method to measure cell viability in real time using a simple, plate-based method. The assay involves adding NanoLuc luciferase and a cell-permeant prosubstrate to cells in culture. Viable cells reduce the proprietary prosubstrate to generate a substrate for NanoLuc luciferase. This substrate diffuses from cells into the surrounding culture medium, where it is rapidly used by the NanoLuc Enzyme to produce a luminescent signal. The signal correlates with the number of viable cells, making the assay well suited for cytotoxicity studies.
Tox21 Assay Protocol Summary:
The mixture of Hek293 cell suspension and reagents were dispensed at 600cells/6 ul/well in 1536-well tissue culture treated black solid bottom plates using a Multidrop dispenser. After the assay plates were incubated at a 37 C/5% CO2 incubator for 5 hours, 23 nL of compounds dissolved in DMSO, positive and negative controls was transferred to the assay plate by a pintool work station. The plates were incubated at 37 C for 40 hours. The luminescence intensity were measured at 0h, 8h, 16h, 24h, 32h and 40h time points using ViewLux plate reader during compound treatment.
% is set by controls: 0 for no effect and ±100 for the full control effect; potency is the fitted concentration of half-maximal effect.

In order of rising “activity change, negative = cytotoxic” value:
1. CCCCCSCCCCC  -7.58%
2. Nc1ccccc1S(=O)(=O)O  -0.26%
3. CS(=O)(=O)O  -0.0645%
4. C=CCOCC(CC)(CO)COCC=C  1.07%
5. O=C(O)CNC(=O)c1ccc([N+](=O)[O-])cc1  1.4%
6. C=C1CC[C@H]2C[C@@H]1C2(C)C  2.89%
7. CCCCOCCOCCOCCCC  3.22%
8. CCCCCCCCCCCCCCCCC  3.25%
9. COC(C)(C)CCCC(C)CC=O (stereo not given)  4.44%
10. CCSC(=O)N(CC(C)C)CC(C)C  5.58%
11. CCCCCCOC(=O)CCCCC(=O)OCCCCCC  6.38%
12. NC(=O)c1ccc([N+](=O)[O-])cc1  9.98%
13. CCCCCCCCS(=O)(=O)Cl  10.7%
14. O=C[C@H](O)[C@@H](O)[C@H](O)[C@H](O)CO  10.8%
15. CC(C)=CCCC(C)CC(=O)O (stereo not given)  11.8%
16. O=S(O)CO  12%
17. CCO[Si](CCC1CCC2OC2C1)(OCC)OCC (stereo not given)  12.1%
18. C=COCC1CCC(CO)CC1 (stereo not given)  12.4%
19. CCCCCCCCCCCC  13.6%
20. C=C[Si](OC(=C)C)(OC(=C)C)OC(=C)C  15.4%
21. CC/C=C\CC/C=C/C(OCC)OCC  18.7%

In order of falling “activity change, negative = cytotoxic” value:
1. COc1nc(N)nc2c1ncn2[C@@H]1O[C@H](CO)[C@@H](O)[C@@H]1O  12.3% [at 35.3 µM]
2. CCCN(CCC)CCc1cccc2c1CC(=O)N2  6.07% [at 35.3 µM]
3. N#Cc1ccc(C2CCCc3cncn32)cc1 (stereo not given)  5.91% [at 35.3 µM]
4. Cc1cccc(C)c1NC(=O)C(C)N (stereo not given)  4.85% [at 35.3 µM]
5. CC(=O)N(CC(O)CO)c1c(I)c(C(=O)NCCO)c(I)c(C(=O)NCC(O)CO)c1I (stereo not given)  4.43% [at 35.3 µM]
6. NC(=O)c1cn(Cc2c(F)cccc2F)nn1  4.43% [at 35.3 µM]
7. CCOc1ccc(C(=O)OCCN(CC)CC)cc1  3.43% [at 35.3 µM]
8. CCCc1cc(C(N)=S)ccn1  2.68% [at 35.3 µM]
9. CC(=O)Nc1c(I)cc(I)c(C(=O)O)c1I  2.12% [at 35.3 µM]
10. NCCc1cnc[nH]1  1.71% [at 35.3 µM]
11. O=C(O)Cc1ccc(CCNS(=O)(=O)c2ccc(Cl)cc2)cc1  0.434% [at 35.3 µM]
12. CN1CCN(c2cc3c(cc2F)c(=O)c(C(=O)O)cn3-c2ccc(F)cc2)CC1  -0.149% [at 35.3 µM]
13. CCc1cccc2c(CCO)c[nH]c12  -0.454% [at 35.3 µM]
14. COc1c(N2C[C@@H]3CCCN[C@@H]3C2)c(F)cc2c(=O)c(C(=O)O)cn(C3CC3)c12  -1.47% [at 35.3 µM]
15. CCN(CC)CCOCCOC(=O)C1(c2ccccc2)CCCC1  -8.87% [at 35.3 µM]
16. OC(CCN1CCCCC1)(c1ccccc1)C1CC2C=CC1C2 (stereo not given)  -11.8% [at 35.3 µM]

With `O=C(CCCN1CCC(O)(c2cccc(C(F)(F)F)c2)CC1)c1ccc(F)cc1` the Potency was 19 µM (active).
For `COc1ccc(CCN(C)CCCC(C#N)(c2cc(OC)c(OC)c(OC)c2)C(C)C)cc1OC` (stereo not given), the Potency was 21.3 µM (active).

`NCCCNCCSP(=O)(O)O` gave an activity change, negative = cytotoxic of 3.62% [at 6.97 µM].
